PubChem BioAssay AID493011 (Sanford-Burnham Center for Chemical Genomics, 2011)
Among all 330,000 compounds or so, about 1,400 (0.42%) were called active.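 How the source made its calls: active means at least 40% inhibition at 20 µM here, with at most 30% in a related deaminase screen; inactive means the rest.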 Only a selection was taken, and actives are over-represented in it overall.

What follows are molecules tested against DNA dC->dU-editing enzyme APOBEC-3A (Homo sapiens) (UniProt P31941) (assay: APOBEC3A ssDNA deaminase inhibitors, primary screen, selectivity assay for APOBEC3G inhibitor project, biochemical, FAM/TAMRA oligo cleavage fluorescence (AID 493011;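 further: plate controls were A3A with DMSO for no effect and wells lacking A3A enzyme for full effect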)). Settings: recombinant A3A, FAM/TAMRA ssDNA deamination fluorescence; at 20 µM; stronger effect = higher value.
Sequence of DNA dC->dU-editing enzyme APOBEC-3A (Homo sapiens) (P31941 whole entry, looked up): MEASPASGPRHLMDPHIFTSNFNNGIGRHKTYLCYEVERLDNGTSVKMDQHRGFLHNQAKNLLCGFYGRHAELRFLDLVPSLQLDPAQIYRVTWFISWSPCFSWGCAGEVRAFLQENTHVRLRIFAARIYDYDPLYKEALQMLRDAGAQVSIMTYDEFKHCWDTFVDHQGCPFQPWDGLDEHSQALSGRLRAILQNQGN

| SMILES | inhibition |
| --- | --- |
| O=C(c1cc(S(=O)(=O)N2CCOCC2)ccc1F)N1CCC2(CC1)OCCO2 | 4.32% (inactive) |
| COc1cc(OC)cc(C2(C#N)CCN(C)CC2)c1 | 3.94% (inactive) |
| CCN(CC)CCOC(=O)c1cc2cc(COC)ccc2o1 | 75.9% (active) |
| CC[N+]1(C)CCCC(OC(=O)C(O)(c2ccccc2)c2ccccc2)C1 (stereo not given) | -0.37% (inactive) |
| CN(C)c1nc(N(C)C)nc(N(C#N)CCCl)n1 | -2.95% (inactive) |
| COC(=O)C1=C(c2cccc(OCc3ccccc3)c2)C[C@@H]2CC[C@H]1N2C(=O)NNCc1ccccc1 | -3.97% (inactive) |
| CC(=C1C(=O)c2ccccc2C1=O)N1CCN(CCN=Cc2c(O)n(C)c(=O)n(C)c2=O)CC1 | 1.68% (inactive) |
| O=C(O)CCn1cc(C=C2C(=O)NC(=S)NC2=O)c(-c2cccc(Br)c2)n1 | 40.8% (active) |
| CNC(=O)O/N=C(\N)Cc1csc2ccccc12 | 1.51% (inactive) |
| CC(=NC1CCN(Cc2ccccc2)CC1)c1c(O)n(C)c(=O)n(C)c1=O | 1.55% (inactive) |
